Compound activity: PubChem BioAssay, several laboratories
Hits are enriched below; roughly 1.5% of the tested compounds scored in any of these assays.
ugtP null kill: growth inhibition of ugtP-null S. aureus, primary screen, RN4220 ugtP deletion, OD600; 16 h; 330,000 tested, 0.54% active; growth inhibition, % (no concentration beside the values); in the data active means growth inhibition above about 68%;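 further: plate controls were untreated wells for no effect and antibiotic for full effect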
CCHFV vOTU inh: CCHFV vOTU protease inhibitors, primary screen, biochemical, Pep-AMC substrate, fluorescence; Crimean-Congo hemorrhagic fever virus L polyprotein viral ovarian tumor (vOTU) protease …; inhibition, % at 11.5 µM; 370,000 tested, 0.55% active; AID 651958, 2012; in the data active means inhibition above about 30%; further: 0% = vehicle wells with enzyme and 100% = no enzyme wells
VHR inh abs: VHR1 phosphatase inhibitors, primary screen, biochemical, absorbance, uHTS; Dual specificity protein phosphatase 3 (Homo sapiens), P51452; recombinant VHR phosphatase, pNPP absorbance; inhibition, % at 13.3 µM; 290,000 tested, 0.52% active; in the data active means inhibition above about 50%
Target sequence (P51452 whole entry, looked up): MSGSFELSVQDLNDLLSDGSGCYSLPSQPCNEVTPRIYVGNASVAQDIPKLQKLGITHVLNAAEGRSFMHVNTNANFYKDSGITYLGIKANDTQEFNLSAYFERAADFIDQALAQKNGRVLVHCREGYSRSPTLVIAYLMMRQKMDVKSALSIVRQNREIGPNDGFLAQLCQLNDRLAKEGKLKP
SSB-PriA inh: inhibitors of Klebsiella pneumoniae PriA binding to SSB C-terminal tail, primary screen, biochemical, AlphaScreen. PriA–SSB C-terminal tail interaction (Klebsiella pneumoniae). AlphaScreen SSBct-PriA binding, biotinylated peptide. inhibition, % at 33 µM. 430,000 tested, 0.6% active. AID 1272365, 2023; in the data active means inhibition mostly above about 37%, no sharp cut-off; inactive means mostly below about 20%;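 further: plate controls were negative control peptide for no effect and reference peptide for full effect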
Sa RN4220 lethal: growth inhibition of S. aureus RN4220, primary screen, OD600 | 16 h | inhibition, % (test concentration not listed) | 330,000 tested, 0.33% active | AID 1259311, 2017; in the data active means inhibition above about 85%;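 further: plate controls were untreated cells for no effect and reference antibiotic for full effect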
* hit, by the source's call; . = not tested or not shown; ! = not confirmed by another sample.

SMILES	ugtP null kill	CCHFV vOTU inh	VHR inh abs	SSB-PriA inh	Sa RN4220 lethal
COc1ccc(Nc2ccc(S(=O)(=O)N3CCCCCC3)cc2[N+](=O)[O-])cc1	-13	-3	8	46*	1
CN1CCN(NC(=O)Nc2cc(Cl)cc(Cl)c2)CC1	97*	4	27	-6	100*
Cc1cccc(N=C2NN=C(c3ccc4c(c3)OCCO4)CS2)c1	-2	-9	26	27	8
CCOc1ccccc1C(=O)NCCn1ccnc1-c1ncccn1	.	.	.	55*	.
O=c1c2[nH]c3ccc(Br)cc3c2ncn1CCCn1ccnc1	3	11	23	61*	9
O=C(CN1C(=O)COc2ccccc21)NCCN1CCCC1	1	5	50*	-4	0
CC(C)CCN1C(=O)c2ccc(C(=O)Nc3cc(C(=O)O)cc(C(=O)O)c3)cc2C1=O	10	11	16	-4	6
O=[N+]([O-])c1ccc(Sc2cccc3cccnc23)c([N+](=O)[O-])c1	34	-4	43	87*	4
O=[N+]([O-])c1cc(Cl)ccc1NCCc1ccccn1	-2	7	21	55*	1
COc1ccc(C=C2C(=O)NC(=S)NC2=O)cc1OC	0	14	.	-2	-1
NS(=O)(=O)c1ccc(N/N=C2/CCCCC2C2CCCCC2)c([N+](=O)[O-])c1 (centres undefined)	.	28	0	.	.
CCN1/C(=C/c2cc[n+](C)cc2)C=Cc2cc(C)ccc21	100*	4	2	.	54
COc1ccc(NC(=O)NNC(=O)c2cc3occc3n2C)c(OC)c1	16	-15	51*	5	8
Cc1ccc(N2CC(C(=O)NCCn3ccnc3-c3ncccn3)CC2=O)cc1C (centres undefined)	.	.	.	43*	.
O=C1NC(=S)S/C1=C\c1ccc(SCc2ccccc2)o1	90*	18	-8	6	93*
COC1(CNC(=O)C(=O)Nc2cc3c4c(c2)CC(=O)N4CCC3)CCSC1 (centres undefined)	.	.	.	-11	.
O=C(CCc1ccc(C(F)(F)F)cc1)NCC1CCCN1c1ccccc1 (centres undefined)	.	.	.	-9	.
COCCN(Cc1ccoc1)C(=O)Nc1cccc(OC)c1OC	.	.	.	-9	.
O=C1/C(=C\c2cc(Br)cc(Br)c2O)SC(=S)N1Cc1ccccc1	100*	.	17	7	100*
O=C(Oc1c(CN2CCOCC2)cc(Cl)c2cccnc12)c1ccccc1	-6	-16	3	3	12
CCOC(=O)N1CCN(c2cc(N)c([N+](=O)[O-])cc2F)CC1	-4	35*	16	6	3
CN(C)c1ccc(-c2nc3ccccc3n2CCOc2ccccc2)cc1	.	.	.	29*	.
O=C(CSc1ncc2c(n1)-c1ccccc1N(Cc1ccccc1)S2(=O)=O)Nc1ccc(F)c(Cl)c1	.	.	.	-19	.
COc1cc(/C=C2/C(=O)N(c3ccc(Br)cc3)N=C2C)cc(OC)c1OC	8	.	21	-6	5
COc1ccc(CN2CCN(C(C)C(=O)N(C)Cc3cccc(F)c3)CC2)cc1OC (centres undefined)	1	14	-13	52*	1
SMILES	ugtP null kill	CCHFV vOTU inh	VHR inh abs	SSB-PriA inh	Sa RN4220 lethal
O=C(c1cccc(F)c1)N1CCN(c2cc(N3CCCCC3)c(F)cc2[N+](=O)[O-])CC1	-14	4	-4	42*	1
CC[C@@](CNC(=O)c1cccc(OC)c1OC)(OC)c1ccccc1	.	.	.	0	.
CCc1ccc(NSc2ccccc2[N+](=O)[O-])cc1	9	7	-1	65*	21
CCN(CC)CCn1c2ccccc2c(=O)c2c(O)ccc(O)c21	.	14	.	54*	.
CN(C)c1ccnc(C(=O)O)c1	11	-5	18	-19	-1
CCCN(CCC)CCCNC(=O)c1cn(-c2ccc(OC)cc2)c(=O)c2ccccc12	1	2	53*	-2	-2
Cc1nn(C)c(C(=O)NN=Cc2ccccn2)c1[N+](=O)[O-]	0	.	.	11	3
CCOc1ccc2nc(NC(=O)Cn3nc(-n4ccc5ccccc54)ccc3=O)sc2c1	.	.	.	-11	.
CCCCCNC(=O)c1cn(-c2ccc(C)c(C)c2)nn1	.	.	.	-26	.
Oc1ccc(NC(=S)N=Nc2c(O)[nH]c3ccc(Br)cc23)cc1	-32	5	8	-5	6
COC(=O)c1ccc(S(=O)(=O)N2CCC(N3CCC[C@@H]3CO)CC2)cc1	.	.	.	5	.
Cc1ccc(-c2nnc(Oc3cccc(C(F)(F)F)c3)c3ccccc23)cc1C	.	.	.	-9	.
CCN(CC)c1ccc(C=NNc2nc3ccccc3[nH]2)cc1	99*	.	.	52	97*
CCCN(CCC)c1ccc(C(=S)N2CCOCC2)cc1	.	.	.	37*	.
COc1ccc(-c2nc(C#N)c(N3CCN(C)CC3)o2)cc1	.	.	.	54*	.
Cc1cc(Cl)ccc1OCC(=O)O	-3	10	11	-5	3
Cc1cc2cc(CNC(=O)CC(C)C)ccc2n1C	4	6	55*	-11	1
O=C(c1ccccc1)c1ccc(OC[C@@H](O)CN2CCN(c3ccc(F)cc3)CC2)cc1	.	.	.	-1	.
O=S(=O)(Cc1ccc(F)cc1)NCc1cc(-c2cccs2)n(C2CCCC2)n1	.	.	.	9	.
COc1cc(C=NNc2cccc(C)c2)cc(Br)c1O	96*	.	.	11	54
O=C(Sc1ccc(Cl)cc1)c1ccccn1	84*	3	.	2	-1
Cc1ccc(OCc2cc(C(=O)N3CCCCCCC3)no2)cc1C	0	7	-5	-33	7
O=C(/C=C/c1ccccc1)NNC(=O)c1cnccn1	.	.	.	38	.
COc1ccc(C(=O)NC(=S)Nc2ccc(N3CCN(C(C)=O)CC3)cc2)cc1[N+](=O)[O-]	99*	4	-3	-8	4
O=C(COc1ccccc1)Nc1ncn[nH]1	-2	9	-12	-8	4
Cc1cc(OC2CCN(C(=O)c3ccc(Br)o3)C2)cc(=O)n1C (centres undefined)	.	.	.	2	.
Cc1cc(C)c(S(=O)(=O)N2CCCC2CNC(=O)C(=O)Nc2ccccc2C#N)c(C)c1 (centres undefined)	.	.	.	-10	.
COc1ccc(S(=O)(=O)N2CCN(Cc3ccc(OC)c(OC)c3)CC2)cc1	1	-8	51*	-6	-2
O=C(NCCCn1ccnc1)C(=O)NCC1OCCN1S(=O)(=O)c1ccc2c(c1)OCCO2 (centres undefined)	-1	-2	21	23*!	0
COc1cc(C=NO)cc(Br)c1OCc1cccc(Cl)c1	76	.	.	-26	-2
